Measurements: paper PMC5540273 (PLoS ONE, 2017)

system: EPHB6
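Further: kd values determined as follow-up on hits from a single-replicate KINOMEscan panel screen.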

Going from `CCc1nc(-c2cccc(N(C)S(=O)(=O)c3ccccc3)c2)c(-c2ccnc(Nc3ccc(N4CCN(C(C)=O)CC4)nc3)n2)s1` [GSK1645895] to `CCc1nc(-c2cccc(C)c2)c(-c2ccnc(NC(=O)c3ccccc3)c2)s1`, the Kd rises from 24 nM to 7600 nM (320-fold).

First: Cl.Cn1ccc(-c2cccc(Nc3ccnc4cc(-c5nccs5)ccc34)c2)n1 [GW525701]
Second: O=C(Nc1n[nH]c2nc(-c3ccco3)c(Br)cc12)c1ccc(CN2CCCC2)cc1.O=C(O)[C@H](O)[C@@H](O)C(=O)O [SB-742352]
The Kd of the first is 2-fold lower: 82 nM for the first, 160 nM for the second.

system: ERBB2

Going from `CS(=O)(=O)CCNCc1ccc(-c2ccc3ncnc(Nc4ccc(OCc5ccccc5)c(Cl)c4)c3c2)o1.Cl` [GW574783] to `CS(=O)(=O)CCNCc1nc(-c2ccc3ncnc(Nc4ccc(OCc5cccc(F)c5)c(Cl)c4)c3c2)cs1.Cl` [GW583340], the Kd rises from 2.8 nM to 5.9 nM (2.1-fold). The first binds more tightly here.

First: Cn1ccc2ncnc(Nc3ccc(Oc4cccc(Cl)c4)c(Cl)c3)c21
Second: OCCOCCn1ccc2ncnc(Nc3ccc(Oc4cccc(Cl)c4)c(Cl)c3)c21
The Kd of the first is 2.4-fold lower: 1.2 nM for the first, 2.9 nM for the second.

First: Fc1cccc(COc2ccc(Nc3ncnc4nn5ccccc5c34)cc2Cl)c1 [GW689066]
Second: Fc1cccc(COc2ccc(Nc3ncnc4cc[nH]c34)cc2Cl)c1
The Kd of the first is 11-fold higher: 24 nM for the first, 2.2 nM for the second. The second binds more tightly here.

Compared with `COc1cc2ncnc(Nc3ccc(OCc4ccccc4Br)c(Cl)c3)c2cc1OC.Cl` [GI261590], `Cl.Fc1ccccc1COc1ccc(Nc2ncnc3ccc(-c4nnc(C(F)(F)F)o4)cc23)cc1Cl` [GW424170] is 6.5-fold higher in Kd: 17 nM for the first, 110 nM for the second. The first binds more tightly here.

`Cl.O=S(=O)(c1cccc(F)c1)c1ccc(Nc2ncnc3cc(Br)sc23)cc1Cl` [GSK306886] and `Fc1cccc(COc2ccc(Nc3ncnc4sc(-c5ccc[nH]5)cc34)cc2Cl)c1` [GW707818] are within 1.5-fold of each other in Kd: 95 nM for the first, 100 nM for the second.

Going from `Clc1cc(Nc2ncnc3cc[nH]c23)ccc1OCc1ccccn1` to `Oc1ccc2ncnc(Nc3ccc(OCc4ccccc4)cc3)c2c1` [GI262866], the Kd rises from 9 nM to 27 nM (3-fold).

`Cl.c1ccc(Cn2ccc3cc(Nc4ncnc5ccccc45)ccc32)cc1` [GW275568] and `Cl.c1ccc(Cn2ncc3cc(Nc4ncnc5ccccc45)ccc32)cc1` [GW273749] are within 1.5-fold of each other in Kd: 14 nM for the first, 11 nM for the second.

`O=C(CCO)NCCn1ccc2ncnc(Nc3ccc(Oc4cccc(C(F)(F)F)c4)c(Cl)c3)c21` showed a Kd of 0.88 nM.

system: ERBB4

`CS(=O)(=O)CCNCc1ccc(-c2ccc3ncnc(Nc4ccc(OCc5ccccc5)c(Cl)c4)c3c2)o1.Cl` [GW574783] and `CS(=O)(=O)CCNCc1nc(-c2ccc3ncnc(Nc4ccc(OCc5cccc(F)c5)c(Cl)c4)c3c2)cs1.Cl` [GW583340] are within 1.5-fold of each other in Kd: 28 nM for the first, 26 nM for the second.

`Cn1ccc2ncnc(Nc3ccc(Oc4cccc(Cl)c4)c(Cl)c3)c21` and `OCCOCCn1ccc2ncnc(Nc3ccc(Oc4cccc(Cl)c4)c(Cl)c3)c21` are within 1.5-fold of each other in Kd: 74 nM for the first, 77 nM for the second.

First: Fc1cccc(COc2ccc(Nc3ncnc4nn5ccccc5c34)cc2Cl)c1 [GW689066]
Second: Fc1cccc(COc2ccc(Nc3ncnc4cc[nH]c34)cc2Cl)c1
The Kd of the first is 2-fold lower: 160 nM for the first, 320 nM for the second.

Compared with `COc1cc2ncnc(Nc3ccc(OCc4ccccc4Br)c(Cl)c3)c2cc1OC.Cl` [GI261590], `Fc1cccc(COc2ccc(Nc3ncnc4sc(-c5ccc[nH]5)cc34)cc2Cl)c1` [GW707818] is 21-fold higher in Kd: 27 nM for the first, 560 nM for the second.

Compared with `O=c1cc(N2CCOCC2)nc2n(Cc3cccc(Cl)c3)ccn12` [GSK2296823], `Cl.c1ccc(Cn2ccc3cc(Nc4ncnc5ccccc45)ccc32)cc1` [GW275568] is lower in Kd: greater than 10000 nM for the first, 140 nM for the second.

First: Cl.c1ccc(Cn2ncc3cc(Nc4ncnc5ccccc45)ccc32)cc1 [GW273749]
Second: O=C(CCO)NCCn1ccc2ncnc(Nc3ccc(Oc4cccc(C(F)(F)F)c4)c(Cl)c3)c21
The Kd of the first is 1.6-fold lower: 61 nM for the first, 100 nM for the second.
